From PubChem BioAssay
“And” between values parts separate entries of the source, which are not always exact repeats. Equal values may be shown once. The source made the active and inactive calls.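 The calls were made as follows, unless noted: active = inhibition at or above 50% relative to wild type and mutant plate controls; inactive = inhibition below 50%.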

Legend:
[1] = inhibitors of TNFa-induced NFkB p65 translocation, primary screen, imaging, HUVEC, MLSMR starter and 10KST1 sets (AID 438;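 active = inhibition above 20% together with a positive visual image hit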;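 also: compound added about 3h40 before a 20 min TNFalpha stimulation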;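 as to inhibition: signal is the nuclear over cytoplasmic p65 intensity ratio per well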); conditions: HUVEC TNFa-induced p65 nuclear translocation; cell count: measured here: nuclei count (cytotoxicity indicator), at 2.08 µM; inhibition: at 2 µM, stronger effect = higher value, 0% TNFa-plus-vehicle, 100% no-TNFa wells
[2] = inhibitors of mutant huntingtin aggregation, primary screen, imaging, exon1htt(103Q)mCFP cells, high-content imaging (AID 483;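 active = visual image review flags a hit and inhibition of aggregation exceeds 20%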;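 also: compound exposure lasted 3 days before fixation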;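 as to nuclei count: percent of the per-plate median nuclei count of sample wells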); conditions: exon1htt(103Q)mCFP cell line, aggregate imaging, at 2 µM; inhibition of aggregation: stronger effect = higher value; nuclei count: measured here: cell count, toxicity
[3] = inhibitors of E-selectin induction by TNFa, primary screen, imaging, HUVEC, immunofluorescence, MLSMR starter and 10KST1 sets (AID 487;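 active = visually confirmed hit in the image check and inhibition above 20%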;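 as to inhibition: signal is fraction of cell area covered by stained E-selectin grains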;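 as to nuclei count: 100% = median nuclei count of all wells on the same plate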); conditions: HUVEC TNFalpha-induced E-selectin immunofluorescence imaging, at 2 µM; inhibition: stronger effect = higher value; nuclei count: measured here: cell number, toxicity
[4] = DUSP6 inhibitors restoring Erk phosphorylation by chemical complementation, primary imaging in DUSP6-transfected HeLa (AID 609;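 active = compounds giving at least 50% inhibition in the cell-based MKP-3 phosphatase rescue imaging test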;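 as to inhibition: phospho-Erk level distribution per well compared with pooled transfected vehicle control wells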); conditions: HeLa MKP-3 transfected, phospho-Erk imaging KS statistic, at 10 µM, cells stimulated with TPA for 15 min
[5] = biological target: Dual specificity protein phosphatase 6 (Homo sapiens) (UniProt Q16828); assay: as above; conditions: HeLa MKP-3 transfected, phospho-Erk imaging KS statistic; at 10 µM; stronger effect = higher value; cells stimulated with TPA for 15 min
[6] = biological target: Voltage-gated potassium channel subunit beta-2 (Rattus norvegicus) (UniProt P62483); assay: KvBeta enzyme negative modulators, primary screen, biochemical, NADPH fluorescence (AID 622;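 active = fluorescence slope higher than the sample average by over 3 SD, cut at about -0.22 in these data, passing the limit was not always enough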;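 also: slope of raw intensity against log time taken from 70 to 1610 s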); conditions: recombinant KvBeta, 4-cyanobenzaldehyde reduction, at 10 µM, stronger effect = higher value
[7] = biological target: Voltage-gated potassium channel subunit beta-2 (Rattus norvegicus) (UniProt P62483); assay: KvBeta positive modulators, primary screen, biochemical, NADPH fluorescence (AID 623;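 active = NADPH fluorescence slope more negative than the mean of all samples by about 3 SD, 99.7% confidence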;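 also: fluorescence intensity change per second fitted from 20 to 320 s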); conditions: Recombinant KvBeta, NADPH fluorescence decrease slope, 10 min; at 10 µM; stronger effect = lower value
[8] = biological target: Alpha-2C adrenergic receptor (Homo sapiens) (UniProt P18825); assay: modulators of alpha2C/GIRK thallium flux, primary screen, cell-based, HEK293 alpha2C/GIRK1/2 (AID 624;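 active = fluorescence slope after compound addition differing from the mean of all screened samples at 99.7% confidence, in either direction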;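 also: slope of fluorescence ratio to pre-addition baseline per second over 15 to 24 s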); conditions: thallium flux BTC fluorescence, at 10 µM, actives lie on both sides
[9] = inhibitors of larval lipid processing in zebrafish, primary screen, whole organism, PED6 fluorescence, gall bladder and intestine (AID 686;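 active = a full or partial loss of lipid-probe fluorescence in the fish gall bladder, intestine or both, judged by eye; inactive = no fluorescence loss, or compound toxic to the fish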;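 also: larvae 5 to 7 days old with five fish per well; signal comes from phospholipase A2 cleavage of quenched PED6 carried via bile; overnight exposure to compound and PED6 before scoring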); conditions: Zebrafish larvae PED6 lipid processing, fluorescence scoring; screened at 20 µM (by protocol)
[10] = inhibitors of Chlamydomonas gravitaxis, primary screen, whole organism, Chlamydomonas reinhardtii, WT vs cilia-less mutant, absorbance, 96-well (AID 463189); conditions: OD600 absorbance, 2 days, at 10 µM, stronger effect = higher value;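 also: 0% = wild type cc124 cells in DMSO and 100% = ciliumless bld1 mutant cells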
[11] = inhibitors of Sendai virus-induced IRF3 signaling, primary screen, TLR/RLR signaling modifier project, cell-based, Sendai virus stimulus, luciferase, 10K MLSCN set (AID 602276;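 active = inhibition at or above 50% at 10 µM; inactive = inhibition below 50%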;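 also: firefly luciferase from ISG56 promoter only with Renilla not read in this screen; 0% = Sendai virus plus DMSO and 100% = medium plus DMSO without virus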); conditions: HEK293 RL24 IRF3 luciferase reporter, at 10 µM, stronger effect = higher value
[12] = inhibitors of poly I:C-induced TLR3 signaling, primary screen, cell-based, poly I:C stimulus, luciferase, 10K MLSCN set (AID 602277;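 active = inhibition of the reporter signal at or above 50%; inactive = inhibition below 50%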); conditions: HEK293-TLR3 RL24 IRF3 luciferase reporter, at 10 µM, stronger effect = higher value
[13] = biological target: Muscarinic acetylcholine receptor M4 (Homo sapiens) (UniProt P08173); assay: compounds altering M4/GIRK thallium flux, either direction, primary screen, M4 allosteric agonist project, cell-based, HEK293 M4/GIRK, BTC-AM (AID 625;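 active = fluorescence slope after compound addition differing from the mean of all tested samples at 99.7% confidence, mostly higher but some lower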;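 also: thallium influx through GIRK channels coupled to M4 in HEK293 cells with BTC-AM dye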); conditions: at 10 µM, actives lie on both sides
[14] = measured here: cell density z-score
[15] = measured here: nuclear c-Myc green intensity z-score
[16] = measured here: nuclear pErk red intensity z-score, stronger effect = higher value

Voltage-gated potassium channel subunit beta-2 (Rattus norvegicus), sequence (P62483 whole entry, looked up): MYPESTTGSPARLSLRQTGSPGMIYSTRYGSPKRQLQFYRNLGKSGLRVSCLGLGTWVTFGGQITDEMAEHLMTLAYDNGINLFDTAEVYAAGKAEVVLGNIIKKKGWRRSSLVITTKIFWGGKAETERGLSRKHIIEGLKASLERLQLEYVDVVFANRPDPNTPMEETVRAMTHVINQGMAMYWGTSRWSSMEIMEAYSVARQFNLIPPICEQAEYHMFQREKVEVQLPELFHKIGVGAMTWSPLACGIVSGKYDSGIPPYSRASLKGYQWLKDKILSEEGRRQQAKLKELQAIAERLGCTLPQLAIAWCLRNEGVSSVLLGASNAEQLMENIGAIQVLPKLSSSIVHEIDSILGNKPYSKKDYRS
Dual specificity protein phosphatase 6 (Homo sapiens), sequence (Q16828 whole entry, looked up): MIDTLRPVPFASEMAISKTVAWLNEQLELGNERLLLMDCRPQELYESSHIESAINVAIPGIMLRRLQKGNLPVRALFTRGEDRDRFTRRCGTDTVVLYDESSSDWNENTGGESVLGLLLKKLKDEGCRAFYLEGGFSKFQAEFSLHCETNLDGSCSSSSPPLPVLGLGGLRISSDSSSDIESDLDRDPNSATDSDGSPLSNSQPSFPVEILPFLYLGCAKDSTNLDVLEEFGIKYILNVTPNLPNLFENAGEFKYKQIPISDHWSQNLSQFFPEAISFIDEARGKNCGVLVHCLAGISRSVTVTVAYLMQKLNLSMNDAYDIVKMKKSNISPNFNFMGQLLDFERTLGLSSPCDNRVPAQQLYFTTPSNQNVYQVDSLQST
Alpha-2C adrenergic receptor (Homo sapiens), sequence (P18825 whole entry, looked up): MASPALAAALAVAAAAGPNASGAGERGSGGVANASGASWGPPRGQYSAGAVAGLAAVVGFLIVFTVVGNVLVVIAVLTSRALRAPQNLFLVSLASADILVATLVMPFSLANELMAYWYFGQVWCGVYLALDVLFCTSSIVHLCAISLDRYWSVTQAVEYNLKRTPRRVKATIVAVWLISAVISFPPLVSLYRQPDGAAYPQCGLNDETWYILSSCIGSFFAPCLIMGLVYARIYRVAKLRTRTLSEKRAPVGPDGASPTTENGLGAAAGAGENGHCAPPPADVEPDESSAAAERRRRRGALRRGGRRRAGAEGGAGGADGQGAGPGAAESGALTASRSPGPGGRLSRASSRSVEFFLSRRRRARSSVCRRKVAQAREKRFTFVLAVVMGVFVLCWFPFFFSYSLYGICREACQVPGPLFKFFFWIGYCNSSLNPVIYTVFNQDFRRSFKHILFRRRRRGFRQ
Muscarinic acetylcholine receptor M4 (Homo sapiens), sequence (P08173 whole entry, looked up): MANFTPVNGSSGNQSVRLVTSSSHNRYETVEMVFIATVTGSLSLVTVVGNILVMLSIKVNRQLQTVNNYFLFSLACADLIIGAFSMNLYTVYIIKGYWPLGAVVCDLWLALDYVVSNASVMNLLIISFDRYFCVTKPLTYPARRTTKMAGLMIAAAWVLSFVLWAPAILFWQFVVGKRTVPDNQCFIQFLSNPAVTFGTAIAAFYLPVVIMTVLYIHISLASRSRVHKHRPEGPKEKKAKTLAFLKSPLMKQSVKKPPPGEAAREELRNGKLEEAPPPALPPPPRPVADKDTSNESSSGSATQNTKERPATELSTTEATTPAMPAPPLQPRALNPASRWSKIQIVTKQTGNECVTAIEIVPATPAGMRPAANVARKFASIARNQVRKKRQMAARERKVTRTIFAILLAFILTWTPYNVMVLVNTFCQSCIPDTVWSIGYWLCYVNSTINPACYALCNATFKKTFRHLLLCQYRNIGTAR

Row | SMILES | cell count [1] | inhibition [1] | inhibition of aggregation [2] | nuclei count [2] [%] | inhibition [3] | nuclei count [3] [%] | z-score [4, 14] | z-score [4, 15] | z-score [4, 16] | inhibition [5] | fluorescence slope [6] | NADPH fluorescence slope [7] | slope [8] | outcome [9] | inhibition [10] | inhibition [11] | inhibition [12] | fluorescence slope [13]
1 | CC(=O)OCC(=O)[C@@]1(O)CC[C@H]2[C@@H]3CCC4=CC(=O)CC[C@]4(C)[C@H]3[C@@H](O)C[C@@]21C | 652 | 2.9% (inactive) | -9.2% (inactive) | 82.8 | -99.5% (inactive) | 121 | -2.38 | 1.32 | 1.76 | 10.2% (inactive) | -0.454 (inactive) | -5.2e-05 (inactive) | 0.00445 (inactive) | inactive | 17.2% (inactive) | 2.51% (inactive) | 28.7% (inactive) | 
2 | CN1C2C=C3C(C#N)=C(N)C(C#N)(C#N)[C@@H](c4ccc(Cl)cc4)[C@@H]3C1CC2 (stereo partly drawn) | 492 | -3.5% (inactive) | 11.7% (inactive) | 110 | -63.9% (inactive) | 120 | 1.1 | -0.782 | 0.349 | -2.47% (inactive) | -0.517 (inactive) | -1.7e-05 (inactive) | 0.00502 (inactive) | inactive | 11.6% (inactive) | 13.8% (inactive) | 29.9% (inactive) | 
3 | O=C(CSc1nnc(-c2ccccc2)c(-c2ccccc2)n1)N1CCOCC1 | 611 | -6.9% (inactive) | 15.5% (inactive) | 96.7 | -44.9% (inactive) | 134 | -0.179 | -0.654 | 1.26 | -3.5% (inactive) | -0.397 (inactive) | -1.1e-05 (inactive) | 0.00498 (inactive) | inactive | 9.56% (inactive) | 14.8% (inactive) | 18% (inactive) | 
4 | OC[C@H]1O[C@@H](n2cnc3c(NC4CCCC4)ncnc32)[C@H](O)[C@@H]1O | 528 | -13.1% (inactive) | -15.5% (inactive) | 110 | -19.6% (inactive) | 126 | 1.27 | -0.327 | -0.893 | 11.3% (inactive) | -0.459 (inactive) | 2.3e-05 (inactive) | 0.00611 (inactive) | inactive | 30.3% (inactive) | -1.14% (inactive) | 12.9% (inactive) | 
5 | CCOC(=O)C1=C[C@]2(CC)CCCN3CCc4c(n1c1ccccc41)[C@@H]32 | 689 | -1.6% (inactive) | 15.2% (inactive) | 106 | -59.3% (inactive) | 130 | -0.259 | 0.193 | -0.265 | 3.45% (inactive) | -0.443 (inactive) | -4.6e-05 (inactive) | 0.013 (active) | inactive | 5.61% (inactive) and -6.65% (inactive) | 5.01% (inactive) | 18.6% (inactive) | 
6 | CN(C)c1nc(OCCOC(=O)Nc2ccc(Cl)cc2Cl)nc(N(C)C)n1 | 397 | -14.7% (inactive) | -0.2% (inactive) | 56.4 | -100% (inactive) | 122 | 0.138 | 0.513 | -0.605 | -5.26% (inactive) | -0.48 (inactive) | -8.2e-05 (inactive) | 0.00682 (inactive) | inactive | -0.1% (inactive) | 11.3% (inactive) | 0.088% (inactive) | 
7 | CCN1CCN(c2cc3c(cc2F)c(=O)c(C(=O)O)cn3C2CC2)CC1 | 605 | 1.1% (inactive) | 3.3% (inactive) | 97.3 | -41.3% (inactive) | 116 | 0.332 | 0.418 | 0.882 | -5.24% (inactive) | -0.498 (inactive) | 1.7e-06 (inactive) | 0.0049 (inactive) | inactive | -15.2% (inactive) | 1.29% (inactive) | 31.6% (inactive) | 
8 | O=C(O)c1cc(O)c2c(c1)C(=O)c1cccc(O)c1C2=O | 610 | -3% (inactive) | 26.7% (inactive) | 100 | -98.1% (inactive) | 128 | 0.571 | -1.15 | 1.27 | 3.45% (inactive) | -0.417 (inactive) | -1.3e-05 (inactive) | -0.00744 (active) | inactive | 2.72% (inactive) | 18% (inactive) | 42.8% (inactive) | 
9 | CCCc1c(OCCCCc2nn[nH]n2)ccc(C(C)=O)c1O | 599 | -11.6% (inactive) | -9.3% (inactive) | 95.3 | -37.8% (inactive) | 129 | 0.961 | 0.408 | -0.601 | 9.37% (inactive) | -0.458 (inactive) | -4e-05 (inactive) | 0.00468 (inactive) | inactive | -12.8% (inactive) | 15.4% (inactive) | 34.3% (inactive) | 
10 | C[N+]12CCC(CC1)C(OC(=O)C(O)(c1ccccc1)c1ccccc1)C2 (stereo not drawn) | 609 | -0.8% (inactive) | 3.7% (inactive) | 106 | -71.3% (inactive) | 119 | -0.393 | -0.0364 | 0.334 | 3.45% (inactive) | -0.526 (inactive) | -2.4e-05 (inactive) | 0.00456 (inactive) | inactive | -10.3% (inactive) | 6.28% (inactive) | 21.7% (inactive) | 
11 | Cc1ccc(-n2c(N)c(C(N)=O)sc2=S)cc1 | 560 | -7.1% (inactive) | -1.4% (inactive) | 104 | -12.7% (inactive) | 146 | -0.361 | -1.13 | 1.48 | -1.98% (inactive) | -0.427 (inactive) | -2.9e-05 (inactive) | 0.00443 (inactive) | inactive | 21.1% (inactive) | 2.77% (inactive) | 15.4% (inactive) | 0.00756 (inactive)
